Reference: ChEMBL document CHEMBL3988442, “University of Dundee, Small-Polar-MMV Screening Library” (2021)
For some assays here: Measured potencies and affinities stand elsewhere.

Columns and labels:
Design in all cases: scale not given: direction of the effect not stated beside the values
[1] = molecular target: Protein translocase subunit SecA (Escherichia coli (strain K12)) (UniProt P10408); assay: Assay to Identify E. coli SecA ATPase Inhibitors; format: functional; conditions: 30 µM
[2] = molecular target: T1, Ubiquitin-activating enzyme e1, putative (Leishmania donovani (strain BPK282A1)) (UniProt E9BSI1); assay: Leishmania donovani Ubiquitin Activating Enzyme (LdE1); format: functional; conditions: 30 µM
T1 sequence (whole entry): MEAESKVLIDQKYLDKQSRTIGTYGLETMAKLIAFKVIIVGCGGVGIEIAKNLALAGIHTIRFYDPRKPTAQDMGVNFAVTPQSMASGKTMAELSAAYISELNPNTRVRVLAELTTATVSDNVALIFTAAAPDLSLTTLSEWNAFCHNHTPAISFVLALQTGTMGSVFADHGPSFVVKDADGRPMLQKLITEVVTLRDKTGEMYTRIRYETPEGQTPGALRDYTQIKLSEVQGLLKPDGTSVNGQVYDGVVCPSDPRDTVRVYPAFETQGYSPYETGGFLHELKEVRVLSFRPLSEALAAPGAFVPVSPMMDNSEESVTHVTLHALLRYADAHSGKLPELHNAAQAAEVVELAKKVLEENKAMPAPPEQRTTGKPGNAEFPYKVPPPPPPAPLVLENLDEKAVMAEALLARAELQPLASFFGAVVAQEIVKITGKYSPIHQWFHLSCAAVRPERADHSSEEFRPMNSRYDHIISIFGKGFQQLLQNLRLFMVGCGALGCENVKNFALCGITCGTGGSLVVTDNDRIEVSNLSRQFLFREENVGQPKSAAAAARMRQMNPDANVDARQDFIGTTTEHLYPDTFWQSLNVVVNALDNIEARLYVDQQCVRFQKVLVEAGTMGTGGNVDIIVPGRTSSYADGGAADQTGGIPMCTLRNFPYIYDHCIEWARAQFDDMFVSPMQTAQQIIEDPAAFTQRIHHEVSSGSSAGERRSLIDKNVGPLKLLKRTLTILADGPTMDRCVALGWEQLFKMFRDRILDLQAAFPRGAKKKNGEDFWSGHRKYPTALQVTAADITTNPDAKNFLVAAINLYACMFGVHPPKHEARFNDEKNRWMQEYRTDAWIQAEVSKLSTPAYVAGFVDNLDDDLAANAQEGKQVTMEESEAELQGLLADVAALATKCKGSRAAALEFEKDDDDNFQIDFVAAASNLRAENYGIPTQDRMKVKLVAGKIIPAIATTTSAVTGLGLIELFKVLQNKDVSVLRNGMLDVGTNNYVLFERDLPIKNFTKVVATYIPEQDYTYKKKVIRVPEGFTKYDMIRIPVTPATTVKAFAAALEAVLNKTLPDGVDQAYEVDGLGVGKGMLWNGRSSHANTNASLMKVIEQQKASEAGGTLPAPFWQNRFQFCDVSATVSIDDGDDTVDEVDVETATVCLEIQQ

[3] = molecular target: Sialic acid-binding Ig-like lectin 9 (Homo sapiens) (UniProt Q9Y336); assay: Hs-Siglec9 ALPHAscreen SOP 20170721; conditions: 10 µM
Sialic acid-binding Ig-like lectin 9 (Homo sapiens), sequence (Q9Y336 whole entry): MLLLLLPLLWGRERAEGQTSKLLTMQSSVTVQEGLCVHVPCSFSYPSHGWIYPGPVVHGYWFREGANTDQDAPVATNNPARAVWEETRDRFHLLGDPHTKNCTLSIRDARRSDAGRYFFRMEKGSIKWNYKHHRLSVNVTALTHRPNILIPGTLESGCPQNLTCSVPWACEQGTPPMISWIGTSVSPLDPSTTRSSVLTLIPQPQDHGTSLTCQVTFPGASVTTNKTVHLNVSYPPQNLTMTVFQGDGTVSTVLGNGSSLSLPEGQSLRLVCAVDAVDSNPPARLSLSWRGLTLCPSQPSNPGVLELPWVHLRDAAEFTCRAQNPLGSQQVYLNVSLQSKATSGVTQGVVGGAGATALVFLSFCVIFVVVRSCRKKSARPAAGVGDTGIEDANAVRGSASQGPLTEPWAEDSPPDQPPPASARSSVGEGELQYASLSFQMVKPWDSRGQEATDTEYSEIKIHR

[4] = system: Trypanosoma cruzi; assay: Trypanosoma cruzi phosphomannomutase and mannose-1-phosphate guanylyltransferase assay; format: functional; conditions: 10 µM
[5] = molecular target: T2, Arginase-2, mitochondrial (Homo sapiens) (UniProt P78540); assay: in vitro enzyme assay to detect the production of urea directly proportional to the activity of Arginase II; format: functional; conditions: 33.3 µM; further: in the data most compounds retested in dose-response had high values
T2 sequence (whole entry): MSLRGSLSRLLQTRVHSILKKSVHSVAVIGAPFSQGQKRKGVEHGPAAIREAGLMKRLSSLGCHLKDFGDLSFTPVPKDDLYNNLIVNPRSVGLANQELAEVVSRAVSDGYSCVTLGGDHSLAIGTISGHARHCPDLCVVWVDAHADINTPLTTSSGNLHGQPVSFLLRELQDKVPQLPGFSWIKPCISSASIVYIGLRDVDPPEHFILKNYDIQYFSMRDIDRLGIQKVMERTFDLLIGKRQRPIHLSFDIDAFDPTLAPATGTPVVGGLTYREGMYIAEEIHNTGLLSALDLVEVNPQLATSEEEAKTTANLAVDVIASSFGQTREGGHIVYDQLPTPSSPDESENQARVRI

[6] = molecular target: T3, Proteasome subunit beta (Trypanosoma cruzi) (UniProt O96673); assay: Trypanosoma cruzi proteasome chymotrypsin-like activity (TcProtChymo) assay.; further: in the data most compounds retested in dose-response had high values; format: functional; conditions: 9.37 µM
T3 sequence (whole entry): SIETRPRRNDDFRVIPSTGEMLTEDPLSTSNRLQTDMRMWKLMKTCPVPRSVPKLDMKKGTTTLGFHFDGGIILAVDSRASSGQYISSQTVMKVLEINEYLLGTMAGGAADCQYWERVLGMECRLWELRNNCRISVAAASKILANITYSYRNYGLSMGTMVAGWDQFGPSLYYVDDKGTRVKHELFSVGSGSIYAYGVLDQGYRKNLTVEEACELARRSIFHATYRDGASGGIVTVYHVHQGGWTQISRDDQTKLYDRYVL

[7] = organism: Homo sapiens; assay: To identify inhibition of the IFN signalling (Jak-Stat) pathway via expression of an eGFP reporter gene under the control of an IFN-stimulated response element (ISRE) containing MxA promoter.; format: functional; conditions: 30 µM
[8] = molecular target: T4, Tyrosyl-tRNA synthetase, putative (Trypanosoma cruzi (strain CL Brener)) (UniProt Q4DSP6); assay: Trypanosoma cruzi tyrosyl tRNA synthetase (TcYRS) _High Tyrosine SOP; format: functional; conditions: 30 µM; further: in the data most compounds retested in dose-response had high values
T4 sequence (whole entry): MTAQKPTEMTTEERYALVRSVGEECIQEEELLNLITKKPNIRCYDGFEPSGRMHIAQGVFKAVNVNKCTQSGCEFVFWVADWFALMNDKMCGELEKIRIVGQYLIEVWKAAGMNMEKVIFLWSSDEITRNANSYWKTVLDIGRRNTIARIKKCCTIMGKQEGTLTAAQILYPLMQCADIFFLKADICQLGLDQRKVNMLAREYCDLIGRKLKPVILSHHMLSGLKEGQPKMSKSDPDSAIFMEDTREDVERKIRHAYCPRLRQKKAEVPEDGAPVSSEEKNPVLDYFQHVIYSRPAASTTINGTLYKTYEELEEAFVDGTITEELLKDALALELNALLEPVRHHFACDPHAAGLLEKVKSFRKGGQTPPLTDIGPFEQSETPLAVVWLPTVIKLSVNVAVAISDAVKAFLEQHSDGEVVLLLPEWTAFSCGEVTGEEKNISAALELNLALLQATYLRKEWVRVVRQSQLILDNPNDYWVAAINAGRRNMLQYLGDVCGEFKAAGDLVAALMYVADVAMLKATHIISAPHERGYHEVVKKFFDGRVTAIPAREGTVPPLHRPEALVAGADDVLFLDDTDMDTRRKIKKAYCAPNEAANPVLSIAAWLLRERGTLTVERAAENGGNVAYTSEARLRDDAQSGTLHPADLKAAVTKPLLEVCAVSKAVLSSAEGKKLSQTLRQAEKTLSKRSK

[9] = molecular target: T4, Tyrosyl-tRNA synthetase, putative (Trypanosoma cruzi (strain CL Brener)); assay: Trypanosoma cruzi tyrosyl tRNA synthetase (TcYRS) SOP; format: functional; conditions: 30 µM
[10] = molecular target: Chromo domain-containing protein 1 (Saccharomyces cerevisiae (strain ATCC 204508 / S288c) (Baker's yeast)) (UniProt P32657); assay: ScCHD-1 Enzyme Inhibition Assay; format: functional; conditions: 30 µM; further: in the data most compounds retested in dose-response had high values
Chromo domain-containing protein 1 (Saccharomyces cerevisiae (strain ATCC 204508 / S288c) (Baker's yeast)), sequence (P32657 whole entry, the tested form may be a part): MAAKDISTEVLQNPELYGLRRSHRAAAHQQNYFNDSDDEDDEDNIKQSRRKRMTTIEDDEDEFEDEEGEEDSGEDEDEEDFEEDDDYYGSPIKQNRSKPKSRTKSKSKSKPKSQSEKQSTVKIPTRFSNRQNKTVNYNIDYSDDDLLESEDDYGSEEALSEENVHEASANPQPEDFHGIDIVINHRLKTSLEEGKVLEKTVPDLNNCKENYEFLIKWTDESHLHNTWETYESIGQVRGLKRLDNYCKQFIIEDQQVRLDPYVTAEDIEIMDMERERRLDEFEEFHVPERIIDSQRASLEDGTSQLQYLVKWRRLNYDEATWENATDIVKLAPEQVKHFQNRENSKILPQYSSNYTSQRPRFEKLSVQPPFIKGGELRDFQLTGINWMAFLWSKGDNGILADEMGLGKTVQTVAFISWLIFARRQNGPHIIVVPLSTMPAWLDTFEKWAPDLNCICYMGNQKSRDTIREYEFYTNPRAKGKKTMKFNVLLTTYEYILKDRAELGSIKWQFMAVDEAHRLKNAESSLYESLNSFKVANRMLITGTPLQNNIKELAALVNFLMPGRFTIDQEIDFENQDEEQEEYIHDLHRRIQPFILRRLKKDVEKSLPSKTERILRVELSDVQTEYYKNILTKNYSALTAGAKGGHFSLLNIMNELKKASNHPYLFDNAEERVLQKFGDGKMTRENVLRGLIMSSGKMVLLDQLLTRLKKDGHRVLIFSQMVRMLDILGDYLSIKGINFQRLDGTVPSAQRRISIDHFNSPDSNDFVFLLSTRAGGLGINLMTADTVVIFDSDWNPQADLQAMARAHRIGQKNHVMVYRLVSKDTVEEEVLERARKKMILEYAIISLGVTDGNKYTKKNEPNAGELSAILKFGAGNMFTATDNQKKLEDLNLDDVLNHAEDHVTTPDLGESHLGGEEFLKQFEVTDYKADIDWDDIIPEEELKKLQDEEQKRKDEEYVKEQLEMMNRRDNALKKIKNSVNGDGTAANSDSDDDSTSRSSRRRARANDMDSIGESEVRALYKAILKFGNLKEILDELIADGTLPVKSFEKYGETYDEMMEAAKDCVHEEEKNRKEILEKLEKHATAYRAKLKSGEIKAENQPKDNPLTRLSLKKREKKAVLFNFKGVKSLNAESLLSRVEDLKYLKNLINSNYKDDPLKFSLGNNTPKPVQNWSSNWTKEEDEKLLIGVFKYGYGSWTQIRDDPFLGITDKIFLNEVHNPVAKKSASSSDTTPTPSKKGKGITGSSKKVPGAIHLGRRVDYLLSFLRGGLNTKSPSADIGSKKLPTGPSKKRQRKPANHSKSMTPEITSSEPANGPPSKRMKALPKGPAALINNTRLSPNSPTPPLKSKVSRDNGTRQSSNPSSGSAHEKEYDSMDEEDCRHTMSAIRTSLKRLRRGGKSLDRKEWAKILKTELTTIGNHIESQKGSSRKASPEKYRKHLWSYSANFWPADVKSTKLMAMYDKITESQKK

Protein translocase subunit SecA (Escherichia coli (strain K12)), sequence (P10408 whole entry): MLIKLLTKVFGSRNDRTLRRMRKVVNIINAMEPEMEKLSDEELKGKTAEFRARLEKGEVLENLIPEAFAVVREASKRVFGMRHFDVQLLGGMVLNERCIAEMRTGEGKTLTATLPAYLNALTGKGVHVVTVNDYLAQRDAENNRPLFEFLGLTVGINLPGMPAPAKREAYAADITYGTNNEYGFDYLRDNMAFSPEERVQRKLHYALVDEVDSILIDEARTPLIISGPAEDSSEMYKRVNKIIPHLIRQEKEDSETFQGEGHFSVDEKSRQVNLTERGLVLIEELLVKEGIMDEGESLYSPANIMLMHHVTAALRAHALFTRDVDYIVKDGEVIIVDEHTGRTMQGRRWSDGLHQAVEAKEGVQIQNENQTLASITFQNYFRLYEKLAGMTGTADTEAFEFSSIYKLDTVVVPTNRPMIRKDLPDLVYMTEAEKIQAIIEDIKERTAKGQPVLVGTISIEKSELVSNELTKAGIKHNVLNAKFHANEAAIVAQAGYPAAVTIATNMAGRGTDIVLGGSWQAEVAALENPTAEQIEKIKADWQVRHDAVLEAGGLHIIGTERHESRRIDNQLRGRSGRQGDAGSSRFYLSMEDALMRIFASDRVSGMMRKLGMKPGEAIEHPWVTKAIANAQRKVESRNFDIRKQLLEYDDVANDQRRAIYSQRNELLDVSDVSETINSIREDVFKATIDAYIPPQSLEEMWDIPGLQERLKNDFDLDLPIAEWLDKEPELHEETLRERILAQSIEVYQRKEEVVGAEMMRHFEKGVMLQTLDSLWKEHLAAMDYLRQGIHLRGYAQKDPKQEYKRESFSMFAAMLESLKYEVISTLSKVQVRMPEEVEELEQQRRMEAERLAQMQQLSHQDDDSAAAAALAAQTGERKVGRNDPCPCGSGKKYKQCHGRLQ

SMILES | Percent Effect [1] [%] | Percent Effect [2] [%] | Percent Effect [3] [%] | Percent Effect [4] [%] | Percent Effect [5] [%] | Percent Effect [6] [%] | Percent Effect [7] [%] | Percent Effect [8] [%] | Percent Effect [9] [%] | Percent Effect [10] [%]
CN1CCN(CC2CC2)C(=O)c2cnc(N3CCCC3)nc21 | -7.66 | 0 | 1.44 | -1 | -4.88 | 4.16 | 8.07 | -4.74 | -10.3 | -11.6
CC(C)c1nc(C2CCCN2Cc2ccn(C)c(=O)c2)no1 (stereo not given) | -2.26 | 15.4 | 1.98 | -0.845 | 7.79 | 20.1 | 17.1 | 6.22 | 18.1 | -2.67
Cc1cnn(CC2CCCN2C(=O)c2ccc(C(N)=O)cn2)c1 (stereo not given) | -5 | 15.4 | 2.02 | 5.92 | 2.05 | 9.47 | 12.1 | 0.478 | 13.2 | -6.88
Cc1noc(C(C)C)c1C(=O)NCCCN1CCCC1 | -2.44 | 26 | 0.986 | 1.12 | -3.48 | 12.1 | 8.55 | 7.84 | 30.6 | -13.2
Fc1ccc(CN2CCC(c3n[nH]c4ncccc34)CC2)cc1F | -7.07 | 4 | -2.28 | -6.11 | -0.885 | 3.94 | 16.9 | -4.23 | -5 | -26.5
O=C(c1ccco1)N1CCC2(CCC(=O)N2Cc2cccc(F)c2)CC1 | -1.47 | 14.3 | 3 | -1.31 | 0 | 6.09 | -5.56 | 5.8 | 10 | -5.07
COC(=O)c1cccn1C1CCN(Cc2ccccc2)CC1 | 0.208 | 7.79 | 10 | 2.05 | -10.9 | 6.49 | 16.2 | 3.92 | 11.8 | -3.52
COc1ccc(C(N)c2cccc(S(C)(=O)=O)c2)cc1 (stereo not given) | -6.1 | 18.7 | 7.33 | 2.41 | -6.65 | 4.83 | 9.08 | 4.74 | 15.4 | -12.4
O=C(NCCCNc1ccccc1)c1scnc1Cl | -4.57 | 13.3 | -2.42 | -3.61 | 0.444 | 8.06 | 24.4 | 3.68 | 12.8 | -10.6
CC(C)c1nc(C2CCCN2CC(=O)Nc2nncs2)no1 (stereo not given) | -6.03 | 16 | 8.36 | 0.402 | -1.33 | 5.17 | 7.39 | 5.79 | 15.4 | 23.5
CN(Cc1ccccc1)CC(O)Cn1cnc2ccccc2c1=O (stereo not given) | -0.933 | 2.56 | 0.642 | 4.79 | 9.84 | -2.13 | 12.8 | 0.478 | 6.02 | 0.379
CC(C)N(C)C(=O)CN1CCCC(c2ccc(C(=O)O)cc2)C1 (stereo not given) | -2.28 | 18.9 | -0.275 | 0.485 | -66.1 | 12.3 | 29.1 | 5.85 | 19.5 | -6.15
CN(C)CC1CN(Cc2coc(-c3ccccc3Cl)n2)CCO1 (stereo not given) | -1.66 | 13.3 | -4.39 | -2.41 | 2.66 | 10.6 | 3.83 | 0.526 | 5.13 | -10.4
CN1CCN(CCO)C(=O)C12CCN(Cc1ccsc1)CC2 | -2.2 | 9.09 | -2.51 | -1.88 | 1.83 | 13.5 | -2.12 | 3.87 | 12.5 | -7.99
CC(Cn1cccn1)NC(=O)Cc1cccs1 (stereo not given) | -0.712 | 16 | 1.17 | 3.41 | 3.99 | 6.36 | 28.8 | 0.526 | 7.69 | -16
Cc1cccc(CN2C(=O)CCC23CCN(Cc2cccn2C)CC3)n1 | -2.82 | 27.3 | -0.409 | -0.75 | 0.457 | 16.9 | 23.5 | 9.66 | 22.5 | -11.1
c1ccc(Cn2ccnc2CN2CCCC2c2noc(C3CC3)n2)cc1 (stereo not given) | 2.82 | 5.33 | -7.23 | -5.22 | 1.77 | 19.1 | 15.7 | 7.89 | 10.3 | -12.1
CC(C)n1ccnc1CN1CCCN(C(=O)c2nccnc2N)CC1 | -0.38 | 7.69 | -9.32 | 1.97 | 0 | 18.3 | 1.4 | 9.09 | 22.9 | -3.56
CC(C)(C)c1nnc(CN2CCCC(Cn3cncn3)C2)o1 (stereo not given) | -2.1 | -2.56 | 0.0313 | 4.41 | 0.41 | -1.79 | 8 | 2.39 | 1.21 | -1.8
O=C(CCSc1ccc(F)cc1)NS(=O)(=O)c1ccc2c(c1)OCCO2 | -5.54 | -10.3 | -3.31 | 4.22 | -2.05 | 13.1 | 1.97 | -11 | -1.21 | -2.81
CNC(=O)N1C[C@H]2C[C@H](C(=O)Nc3ccccc3)[C@@H](C1)O2 | -6.94 | -35.1 | 1.87 | 0.0974 | -3.24 | 11.7 | 1.26 | 4.74 | 10.3 | 13.9
CCOC1COC2(CCN(Cc3cccc(F)c3)CC2)C1 (stereo not given) | -1.34 | 14.3 | -2.76 | -1.13 | 0.457 | 5.75 | 21.4 | 2.9 | 7.5 | -7.79
O=C(c1ccc2c(c1)OCO2)N1CCN(c2cnccn2)CC1 | -4.95 | 12.8 | -0.564 | -1.6 | 4.51 | 10.2 | 16 | 5.26 | 13.2 | -6.8
